Measurements taken from PubChem BioAssay (NCI).
The panel holds about 79,000 compounds, 15% with a hit somewhere; the sample as a whole holds those more often. Activity calls are given as the source filed them. No stated cut-off is given here; in the data, active means growth inhibition above about 70%; inactive means the rest. Where a SMILES comes first, the peptide text is derived from it. [ ]: non-standard residue; d: D form. The star is where a group is joined. Nle = CCCC[CH](N)C(=O)O; Cbz = O=C(OCc1ccccc1)*; Boc = CC(C)(C)OC(=O)*; OBn = c1ccc(CO*)cc1

Columns and labels:
[1] = NCI Yeast Anticancer Drug Screen. Data for the rad50 strain (AID 155);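 further: 0% = growth of vehicle-only cultures of the same strain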; conditions: S. cerevisiae rad50 strain growth inhibition; at 50.0 µM; active compounds read high
How it was run: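 A DNA repair-deficient yeast mutant serves as the test organism; compound-induced growth inhibition is calculated against vehicle-treated cells.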

[2] = NCI Yeast Anticancer Drug Screen. Data for the mec2-1 strain (AID 157); conditions: S. cerevisiae mec2-1 strain, at 50.0 µM, active compounds read high
How it was run: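 Using mec2-1 yeast: add compound, measure growth, express inhibition versus vehicle-treated cultures.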

[3] = NCI Yeast Anticancer Drug Screen. Data for the sgs1 mgt1 strain (AID 161);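 further: 0% = growth of cultures given vehicle only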; conditions: S. cerevisiae sgs1 mgt1 strain, at 50.0 µM, active compounds read high
How it was run: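 Percent growth inhibition was derived by comparing compound-exposed mutant yeast with vehicle-exposed cultures. The strain carries alterations in DNA damage repair.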

[4] = NCI Yeast Anticancer Drug Screen. Data for the cln2 rad14 strain (AID 165);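 further: 0% = growth equal to vehicle treated cultures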; conditions: S. cerevisiae cln2 rad14 strain, at 50.0 µM, active compounds read high
How it was run: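 Yeast strain cln2 rad14, bearing defects in cell cycle control and DNA repair, serves as the test system; values reflect growth inhibition compared with vehicle.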

[5] = NCI Yeast Anticancer Drug Screen. Data for the bub3 strain (AID 167); conditions: S. cerevisiae bub3 mutant strain, at 50.0 µM, active compounds read high
How it was run: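 Inhibition values come from growth of compound-treated mutant yeast normalised to vehicle-treated controls.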

[6] = NCI Yeast Anticancer Drug Screen. Data for the mlh1 rad18 strain (AID 175); conditions: S. cerevisiae mlh1 rad18 strain growth inhibition; at 50.0 µM; active compounds read high
How it was run: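 Steps: expose repair-defective yeast to compound; measure growth; express inhibition against vehicle-treated controls.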

Measured: growth inhibition

CC(=O)c1ccc(CCCCc2ccc([N+](=O)[O-])cc2)cc1
inactive: [1] -4.2% | [2] -17.8% | [3] 16.5% | [4] -59.5% | [5] 18.2% | [6] -32%

COC(=O)C(=[N+]=[N-])C(=O)c1ccccc1
inactive: [1] 10.1% | [2] 1.05% | [3] -1.3% | [4] 4.65% | [5] -3.6% | [6] 6.9%

CC(=O)[CH-]C(=O)Nc1ccccc1.CC(=O)[CH-]C(=O)Nc1ccccc1.CC[O-].CC[O-].[Ti+4]
inactive: [1] -16.4% | [2] 14.3% | [3] 11.3% | [4] 21% | [5] 12.8% | [6] 12.7%

CCOC(=O)c1c(C#N)c2cnn(-c3ccccc3)c2n2cccc12
inactive: [1] 14.1% | [2] 9.8% | [3] -2.25% | [4] -64.2% | [5] -8.25% | [6] 36.1%

Cc1c(Cl)cc([N+](=O)[O-])cc1Cl
inactive: [1] -13.2% | [2] 13.7% | [3] -11.8% | [4] 17.1% | [5] -3.45% | [6] 5.25%

c1ccc2cc3c(cc2c1)[nH]c1ccccc13
inactive: [1] -10.7% | [2] -26.4% | [3] -0.85% | [4] -3.1% | [5] -25.4% | [6] 14.8%

C/C(=N\NC(=S)N1CCC(C)CC1)c1nccnc1C
inactive: [1] 6.1% | [2] 7.85% | [3] 11.4% | [4] 28.1% | [5] 8.95% | [6] 17.7%

Cc1ccc(NC(=O)NCCCCCCNC(=O)Nc2ccc(C)cc2)cc1
inactive: [1] -7.05% | [2] -13% | [3] -7.95% | [4] -9.05% | [5] -14.4% | [6] -17.9%

Nc1cc2c(cc1Cl)-c1cc(Cl)ccc1C2=O
inactive: [1] 5.7% | [2] -9.65% | [3] -2.2% | [4] -24.4% | [5] -8.5% | [6] -8.5%

O=c1[nH]n(Cc2ccccn2)c2ccc([N+](=O)[O-])cc12
inactive: [1] 4.1% | [2] -7.8% | [3] -26.8% | [4] 0.95% | [5] 6.45% | [6] -14.2%

C[C@@]1(CO)O[C@H]1CCC#C[Si](C)(C)C
inactive: [1] -20.9% | [2] -32.4% | [3] -20.2% | [4] 6.7% | [5] -14.2% | [6] 1.05%

Cc1ccc(/C(O)=C/C(=O)C(=O)NN=C(c2ccccc2)c2ccccc2)cc1
inactive: [1] 5.9% | [2] -11.9% | [3] 26.8% | [4] 4.85% | [5] 20.3% | [6] -1.85%

CC(=O)c1c(O)ccc2c1CC(CC=O)O2 (stereo not drawn)
inactive: [1] 18.6% | [2] -1.05% | [3] -20.9% | [4] 0.75% | [5] 9.05% | [6] -21.4%

Oc1ccccc1C=Nc1ccc2c(ccc3c4ccccc4ccc23)c1
inactive: [1] 51.8% | [2] 39.8% | [3] 28% | [4] -6.65% | [5] 48.1% | [6] 39.8%

Cc1ccc(CNC(=O)Nc2cccc(Cl)c2)cc1C
inactive: [1] 6.05% | [2] 15.5% | [3] 7.05% | [4] 1.3% | [5] 16.8% | [6] 5.35%

COc1cc2c(cc1OC)C1CC(CC(N)=O)(C(N)=O)CCN1CC2 (stereo not drawn)
inactive: [1] 2.35% | [2] 16.6% | [3] 14.6% | [4] -49.5% | [5] 1.5% | [6] 17.5%

OCCc1ccccc1CCO
inactive: [1] -29.6% | [2] -17.8% | [3] -13.2% | [4] -16.9% | [5] -5.4% | [6] 8.5%

O=C(O)Cn1ccc(=O)c2cc([N+](=O)[O-])ccc21
inactive: [1] 41% | [2] 15.4% | [3] -11.1% | [4] 12.7% | [5] 24.9% | [6] -49%

CC(C)CC(NC(=O)C(CO)NC(=O)OCc1ccccc1)C(=O)NC(Cc1ccc(O)cc1)C(N)=O (stereo not drawn) (Cbz-Ser-Leu-Tyr-NH2; configuration not given here)
inactive: [1] 47.5% | [2] -8.05% | [3] 27.6% | [4] 4.9% | [5] 3.95% | [6] 13.7%

CC(=O)c1ccccc1NC(=O)C(=O)C(C(=O)c1ccccc1-c1ccccc1)C1OC(=O)c2ccccc21 (stereo not drawn)
inactive: [1] 25% | [2] 2.95% | [3] 8.3% | [4] -49.8% | [5] -1.35% | [6] 11.3%

CC(C)(C)c1ccc(Oc2nc(Oc3ccc(C(C)(C)C)cc3)nc(Oc3ccc(C(C)(C)C)cc3)n2)cc1
inactive: [1] 19.6% | [2] 10.8% | [3] 10.6% | [4] 3.8% | [5] -1.85% | [6] 11.2%

CSC(=NCCN=C(NS(=O)(=O)c1ccc(Cl)cc1)SC)NS(=O)(=O)c1ccc(Cl)cc1
inactive: [1] 5.95% | [2] -5.3% | [3] 7.15% | [4] 1.5% | [5] 4.15% | [6] 5.8%

Cc1cc(Cl)ccc1OCC(=O)OCC(C)(C)[N+](=O)[O-]
inactive: [1] 6.05% | [2] 19.1% | [3] 20.4% | [4] -80.2% | [5] 36.6% | [6] 33.7%

ClC1CC[N-]CC1.ClC1CC[N-]CC1.O=C(O)CC(=O)O.[Pt+2]
inactive: [1] 53.2% | [2] 55.4% | [3] 68.5% | [4] -23.4% | [5] 23.4% | [6] 45.5%

CCCCC(NC(=O)C1CCCN1C(=O)OCc1ccccc1)C(=O)OCc1ccccc1 (stereo not drawn) (Cbz-Pro-[Nle]-OBn; configuration not given here)
inactive: [1] 12.4% | [2] 12.2% | [3] 11.4% | [4] -10.9% | [5] -5.45% | [6] 15.9%

Oc1ccc(Cl)cc1-c1cc(-c2ccccc2)nc(=S)[nH]1
inactive: [1] -12.7% | [2] -34.8% | [3] -17.6% | [4] -0.2% | [5] -1.3% | [6] -3.6%

O=C([O-])C[n+]1ccccc1
inactive: [1] -11.3% | [2] -2.75% | [3] -14.5% | [4] -35.9% | [5] -19.1% | [6] -14.4%

O=C(Nc1nc(C23CC4CC(CC(C4)C2)C3)cs1)c1cc2ccc(O)cc2oc1=O
inactive: [1] 0.7% | [2] 15.8% | [3] 3.55% | [4] 21.9% | [5] 0.2% | [6] -16.6%

COc1ccc(C(=O)Cc2ccc3ccccc3n2)cc1
inactive: [1] -4.75% | [2] 16.7% | [3] -6.8% | [4] -24.9% | [5] -10.8% | [6] 4.45%

CN(C)c1ccc(/C=N/NC(=S)Nc2cccc3cccnc23)cc1
inactive: [1] 18.6% | [2] -3.05% | [3] 1.4% | [4] 20.3% | [5] 20.6% | [6] -2.8%

Cc1ccc2c(c1)C1(c3ccc(Cl)c(Cl)c3)Oc3ccc(C)cc3C(c3ccc(Cl)c(Cl)c3)(O2)O1
inactive: [1] 4.1% | [2] 5.15% | [3] -6.7% | [4] 2.15% | [5] 3.65% | [6] -3%

CCOC(=O)C(Br)(C(=O)OCC)C(C)C
inactive: [1] 3.75% | [2] -0.8% | [3] -16.8% | [4] -16% | [5] 10.8% | [6] 9.1%

O=c1ncccn1C1OC(CO)C(O)C1F (stereo not drawn)
inactive: [1] 4.75% | [2] -6.7% | [3] 9.5% | [4] -7.15% | [5] 3.75% | [6] -1.7%

Cc1ccc(N2C(=O)CSC2=S)cc1F
inactive: [1] 1.55% | [2] 6.55% | [3] 47.4% | [4] 8.15% | [5] 5.6% | [6] 10.7%

CCOc1ccccc1/C=C(/C#N)C(N)=O
inactive: [1] 10.8% | [2] -0.5% | [3] -26.6% | [4] -29.9% | [5] -50.4% | [6] -1.3%

CC(C)CC(NC(=O)OC(C)(C)C)C(=O)NC(CCC(=O)OCc1ccccc1)C(N)=O (stereo not drawn) (Boc-Leu-Glu(OBn)-NH2; configuration not given here)
inactive: [1] 19.1% | [2] -8.9% | [3] 8.65% | [4] 19.9% | [5] 24.4% | [6] 4.65%

COc1ccc(C(=O)C(C)CN2CCOCC2)cc1 (stereo not drawn)
inactive: [1] 68.1% | [2] 22.6% | [3] 40.5% | [4] 32.6% | [5] 52.8% | [6] 53.5%

O=Cc1cc2c(cc1-c1c(C=O)ccc3c1OCO3)OCO2
inactive: [1] 58.2% | [2] 27.2% | [3] 46.9% | [4] 18.6% | [5] 30.9% | [6] 26.6%
